Drawing on PubChem BioAssay AID624352 (Sanford-Burnham Center for Chemical Genomics, 2012), this text covers inhibition for 88 compounds.

In all, about 360,000 compounds went through this assay and about 2,600 (0.72%) were called active. This excerpt belongs to a sample that is enriched for actives. A number with no mark means an inactive call.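 Rule for the calls: active = inhibition of the luminescence signal of 40% or more relative to plate controls, in a single-dose primary screen at 18.75 µM; inactive = the rest.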

By inhibition is commonly meant the drop in the measured response relative to a control, in per cent.

The nature of this assay: HIF-2a reporter inhibitors, primary screen, luminescence, 786-0 RCC cells (AID 624352). The note with it: 786-0 RCC cells HIF-2a reporter, luciferase luminescence, overnight; at 18.8 µM; hits give high values.
For `O=S(=O)(NCc1ccccn1)c1ccc(Br)s1`, the inhibition is -3.82%. Then `COc1ccc(C(=O)COC(=O)CN2C(=O)C3CC=CCC3C2=O)c(OC)c1` (stereo not drawn), with -7.43%; and `CC1(C(=O)Nc2ccc3c(c2)OCCO3)CN(S(C)(=O)=O)CC(=O)N1Cc1cccc(F)c1` (stereo not drawn), with 11.6%.

As to `Cc1cc(Cl)c(S(=O)(=O)NCCC(=O)O)cc1OCC(N)=O`, the inhibition was 0.473%. Then `Cc1cc(Cl)c(S(=O)(=O)Nc2ccc3c(c2)OCCO3)cc1OCC(N)=O`, with 43.7% (active); and `OC(c1cc(Cl)cc(Cl)c1)c1ncc(-c2ccccc2C(F)(F)F)[nH]1` (stereo not drawn), with 14.7%; and `COC(=O)c1c(NC(=O)C2CC(C)=C(C)CC2C(=O)O)sc2c1CCCCC2` (stereo not drawn), with 16%. The result for `CC=CCn1c(SCCCc2ccccc2)nc2c1c(=O)[nH]c(=O)n2C` reads 3.87%. On to `C[C@H]1Cn2cnc(C(=O)N[C@@H](Cc3c[nH]c4ccccc34)C(=O)OC(C)(C)C)c2C(=O)N1`, for which the inhibition is -4.95%. With `c1ccc2cc(CCCc3cc4ccccc4cn3)ncc2c1`, the inhibition was -39.5%. The result for `CCCCCCCCCCOC(=O)C[N+](C)(C)CC1CCCCC1O` (stereo not drawn) reads 7.58%; that for `Cc1ccc(CNC(=O)COc2ccc(S(=O)(=O)NC(C)C)cc2)cc1`, -0.52%; that for `CN(C)C(=O)c1cccc(-c2cnc3c(NC=O)cc(-c4ccc(F)cc4)cn23)c1`, 9.01%. Regarding `CCN(Cc1ccccc1)C(=O)CN1C(=S)NC(C)(C)CC1C` (stereo not drawn), the inhibition is 4.59%. The result for `C=CCn1c(C)cc(C2=NNC(=NCC)SC2)c1C` reads 92.7% (active); that for `O=c1c2ccccc2cnn1Cc1n[nH]c(=S)n1-c1ccccc1F`, 13.1%; that for `CCN(CC)CCOc1ccc2c(c1)C(=NNC(=O)c1ccccn1)c1cc(OCCN(CC)CC)ccc1-2`, 13.8%. Then `NS(=O)(=O)c1cc(Cl)c(Cl)c(S(N)(=O)=O)c1`, with -2.27%.

Turning to `C=CCOc1ccc(/C=C2\SC(=S)N(CCC(=O)O)C2=O)cc1`, the inhibition is 90.6% (active).

On to `COCC(C)n1c(C)cc(C(=O)COc2ccc(C)nc2[N+](=O)[O-])c1C` (stereo not drawn), for which the inhibition was 50.6% (active). Then `O=C(CN1C(=O)/C(=C\c2ccc(C(F)(F)F)cc2)Sc2ccccc21)NCc1ccco1`, with -23.3%; and `CC(C)=CCN1CCN(CCCc2ccccc2)CC1CCO` (stereo not drawn), with 16.8%; and `CCCCNC(=O)OCCSCCS(=O)(=O)c1ccc(Cl)cc1`, with 10.7%. `FC(F)(F)c1nnc2c3ccccc3c(Cl)nn12`: the inhibition is 16.8%. Then `CCOC(=O)c1c(C)[nH]c(C2=NNC(=NC(C)COC)SC2)c1C` (stereo not drawn), with -141%; and `CCN(C(=O)c1cc([N+](=O)[O-])ccc1NCc1cccnc1)c1ccccc1`, with 11.9%; and `CC(C)C1Nc2c(C(=O)O)cccc2C(Nc2ccccc2C(=O)O)C1(C)C` (stereo not drawn), with 19%. In the case of `CC1(C)CC2CC(C)(CN2c2ncnc3ccc(Br)cc23)C1` (stereo not drawn), the inhibition was 31.5%. The result for `CCCN(CC(=O)Nc1ccccc1OC)C(=O)CCC(=O)c1ccc(F)cc1` reads -7.63%. Then `Fc1ccc2nc(-c3ccccc3)nc(SCc3nnc(-c4ccccc4)o3)c2c1`, with 23.8%. Then `CC(C)(C)C1CCC(C(=O)Nc2cccnc2)CC1` (stereo not drawn), with 10%; and `COCCNC(=O)CN(Cc1ccco1)C(=O)CCC(=O)Nc1nccs1`, with 3.02%; and `Cc1ccc(Cc2cncc(O)c2)cc1S(=O)(=O)O`, with 9.79%.

In the case of `COc1cc(OC)c(C2=NOC(C(=O)Nc3c(C)n(C)n(-c4ccccc4)c3=O)C2)cc1Cl` (stereo not drawn), the inhibition was 11.3%.

Regarding `CCCSC(=S)NC1CCS(=O)(=O)C1` (stereo not drawn), the inhibition was 41.3% (active). Regarding `O=C(/C=C/Sc1ncn[nH]1)c1ccc(Cl)cc1`, the inhibition was 88.1% (active). Then `COc1ccc(S(=O)(=O)N2CCN(C(=O)NC3CCCCC3)CC2)cc1`, with 12.4%.

Take `Cc1nc(SCC(=O)c2ccccc2)c([N+](=O)[O-])[nH]1`: the inhibition was 8.52%.

On to `COc1cccc2c(O)cc(=O)n(C)c12`, for which the inhibition is 19.6%.

Consider `COc1ccc(-c2oc3ncnc(NCCCO)c3c2-c2ccc(OC)cc2)cc1`, for which the inhibition is 40.9% (active). Regarding `O=C(O)c1ccc(N/N=C/c2ccc3ncccc3c2)cc1`, the inhibition is 54.5% (active). Then `CN1OC[C@@H]2CN(S(=O)(=O)c3cccc4ccccc34)[C@H](c3ccc(N4CCCCC4)cc3)C[C@@H]21`, with 7.35%; and `O=C(Cc1ccc(Cl)cc1)NCc1nc(-c2ccccc2)no1`, with 8.68%; and `CN(C)c1nc2n(c(=O)n1)CCO2`, with 6.35%. The result for `O=C(OC1CCOC1=O)c1cccc(S(=O)(=O)Nc2ccc(F)cc2)c1` (stereo not drawn) reads 14.8%; that for `CS(=O)(=O)N(Cc1ccc(Cl)cc1)c1ccc(C(=O)NCCSCc2ccco2)cc1`, 43.2% (active). As to `Fc1ccc(CNc2nc3ccccc3n3nnnc23)cc1`, the inhibition is -134%. Regarding `Cn1c(=O)n(C)c2cc(CNc3ccc(N4CCOCC4)c(C(=O)O)c3)ccc21`, the inhibition was 15.1%. Then `Cc1ccc(S(=O)(=O)N(CC(=O)Nc2cccc([N+](=O)[O-])c2)Cc2ccc(Cl)cc2)cc1`, with 8.15%; and `C/C(=C\C(=O)c1ccccc1)Nc1cccc(O)c1`, with -359%.

For the compound `O=C1NC(=O)C(CCc2ccccc2)(c2ccccc2)N1` (stereo not drawn), the inhibition was 17.5%. The result for `O=c1cc(C(F)(F)F)[nH]c(=O)n1C1CCCCC1` reads 3.85%; that for `O=C(NCc1cccs1)c1ccc(CS(=O)Cc2ccccc2Cl)o1` (stereo not drawn), -0.00949%; that for `CN1OC[C@@H]2CN(S(=O)(=O)c3cccc(C(F)(F)F)c3)[C@H](c3ccc(-c4cc5ccccc5o4)cc3)C[C@@H]21`, 50.8% (active).

On to `Cc1ccc(C2=NN(C(=O)COc3ncnc4ccccc34)C(c3ccco3)C2)cc1` (stereo not drawn), for which the inhibition is 6.33%. As to `COc1ccc(-c2cnc3c(c2)C(=O)N([C@H](C)CO)C[C@@H](C)[C@H](CN(C)Cc2ccccc2)O3)cc1`, the inhibition is -3.08%. Then `Cc1sc2ccccc2c1CNC[C@H]1O[C@@H](n2ccc(=O)[nH]c2=O)[C@H](O)[C@@H]1O`, with 11.7%; and `COC(=O)CSc1nc2c(c(C3CC=CCC3)c1C#N)CCC2` (stereo not drawn), with 0.0766%.

As for `O=C(CNCc1ccco1)Nc1cc(S(=O)(=O)N2CCOCC2)ccc1N1CCCC1`, the inhibition was 12.6%.

Take `COc1cc(/C=C(\C#N)C(=O)Nc2ccc3ccccc3c2)c([N+](=O)[O-])cc1OC`: the inhibition was 17%. The result for `Cc1ccccc1C(CC(=O)c1cccs1)C(C#N)C#N` (stereo not drawn) reads 59.7% (active); that for `OCCCNC(c1ccccc1)c1ccc(O)cc1` (stereo not drawn), 1.29%; that for `O=C(Nc1ccccc1C(=O)O)c1cc(S(=O)(=O)N2CCCCC2)cs1`, -9.72%. Then `CC(C)Cc1ccc(C(C)C(=N)N)cc1` (stereo not drawn), with 25.6%.

On to `CC(=O)Nc1c2c(nn1-c1ccc(C)cc1C)CS(=O)C2` (stereo not drawn), for which the inhibition is 4.45%. Then `CC(C)CN(C(=O)c1ccc2c(c1)OCO2)C1CCS(=O)(=O)C1` (stereo not drawn), with 24.2%. As for `O=C(c1ccc(Cl)c(S(=O)(=O)N2CCCCCC2)c1)N1CCN(c2ccc(O)cc2)CC1`, the inhibition is 11.3%.

On to `Cc1ccc(OCC(=O)NC(C)c2ccccc2)c([N+](=O)[O-])n1` (stereo not drawn), for which the inhibition is 17.9%.

As for `COc1ccc2c(c1)c(=Cc1ccc(N(C)C)cc1)c1cc(-c3ccccc3)[n+](C)n12`, the inhibition is 88.2% (active).

For the compound `CN(C(=O)c1cccc(NC(=O)Cc2cccc(NC(=O)C3CCCN(C(=O)C4CC4)C3)c2)c1)C1CCC1` (stereo not drawn), the inhibition is 11.8%.

For the compound `C[C@@H](NC(=O)[C@@H]1Cc2ccccc2CN1)C(=O)NC1CCCC1`, the inhibition was -3.06%. Then `CC(=O)Nc1ccc(C(=O)CSc2nnc(Cc3ccccc3)o2)cc1`, with -43.3%; and `C/C(=N\NS(=O)(=O)c1ccc(Cl)cc1)c1ccc(NC(=O)c2ccco2)cc1`, with -80.3%. The result for `COc1ccc(C(=O)/C=C/Nc2ccccn2)cc1` reads 51.6% (active); that for `CC(=O)N1c2ccc(S(=O)(=O)N3CCCC(C(=O)Nc4ccc(C)cc4C)C3)cc2CC1C` (stereo not drawn), 17%; that for `CC1(C(=O)NS(=O)(=O)Cc2cccc(Cl)c2)CCN1C(=O)Cc1ccccc1` (stereo not drawn), 12.1%.

Consider `Cc1cc(C)nc(S/C=C/C(=O)c2ccccc2)n1`, for which the inhibition is 69.1% (active). Then `COc1ccc(OC)c(NC(=O)C2CCCN2S(=O)(=O)c2cccc3nsnc23)c1` (stereo not drawn), with 16.7%; and `CC1CCCN(C(=O)c2ccc3c(c2)C(=O)N(CCC2=CCCCC2)C3=O)C1` (stereo not drawn), with 2.05%; and `CCCNC(=O)C1(C)CCCN(Cc2c(C)nn(-c3ccccc3)c2C)C1` (stereo not drawn), with 6.85%. For `COCCNC(=O)Nc1ccc2nc(-c3ccco3)c(-c3ccco3)nc2c1`, the inhibition was 42.3% (active).

In the case of `CCOC(=O)C(=Cc1ccccc1)C(=O)c1ccccc1`, the inhibition was 86.9% (active). Then `O=C(CCC(=O)NNc1nc2ccccc2c2nc(-c3ccccc3)nn12)NCCCN1CCCC1=O`, with -19.4%. On to `CC(C)CCOc1ccc(C(=O)C[N+]2(C)CCOCC2)cc1`, for which the inhibition was 12.3%. Then `Cc1ccc(CN(C(=O)c2sc3ccccc3c2Cl)C2CCS(=O)(=O)C2)cc1` (stereo not drawn), with 32%; and `CN1CCN(CCCNC(=O)c2ccc(/C=C3\Oc4ccccc4N(Cc4ccc(Cl)cc4)C3=O)cc2)CC1`, with 89.4% (active).

With `Cc1ccc(-c2nc3ccc(Br)cn3c2Cc2ccccc2C(F)(F)F)cc1`, the inhibition is -290%. Then `CC1(C(=O)NS(=O)(=O)c2cccc(OC(F)F)c2)CCN1C(=O)COc1ccc(Cl)cc1` (stereo not drawn), with 6.16%.
